# Measured values taken from PMC7862700, “An all-to-all approach to the identification of sequence-specific readers for epigenetic DNA modifications on cytosine”.
# Experiments:
# Experiment in all cases: DAPPL (digital affinity profiling via proximity ligation, sequencing); 10 mM Tris-HCl pH 7.5, 50 mM NaCl, 1 mM DTT, 4% glycerol, room temperature, 30 min; GST-TFs on glutathione beads, 16-mer random dsDNA library, 0.1% formaldehyde crosslink after washing; high values mean tight binding
# [1] = biological target: T1, FLI1 (Homo sapiens, UniProt Q01543 1-452); conditions: protein: recombinant; tags: N-terminal GST; dsDNA, one strand shown
# T1 sequence: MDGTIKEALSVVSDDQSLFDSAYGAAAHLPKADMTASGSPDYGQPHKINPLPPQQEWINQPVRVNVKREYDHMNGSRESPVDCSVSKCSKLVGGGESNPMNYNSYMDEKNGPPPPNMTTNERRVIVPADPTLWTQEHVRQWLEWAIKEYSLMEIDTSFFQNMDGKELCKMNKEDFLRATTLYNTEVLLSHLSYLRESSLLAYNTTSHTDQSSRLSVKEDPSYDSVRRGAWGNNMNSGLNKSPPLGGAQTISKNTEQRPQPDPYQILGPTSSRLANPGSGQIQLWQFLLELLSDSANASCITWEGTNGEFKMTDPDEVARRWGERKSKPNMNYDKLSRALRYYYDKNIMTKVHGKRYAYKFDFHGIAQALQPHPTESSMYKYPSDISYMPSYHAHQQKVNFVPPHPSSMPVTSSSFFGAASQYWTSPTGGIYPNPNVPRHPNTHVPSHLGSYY
# Summary of the method: (§1)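 Sequencing on an Illumina NextSeq500 followed washing, crosslinking with 0.1% formaldehyde, proximity ligation (BsaI/T4 ligase, 1 h, 37 °C) and PCR amplification of pools that had been incubated for 30 min at room temperature with 200 nmole of a random double-stranded 16-mer DNA library in Tris/NaCl/DTT/glycerol buffer. Each pool held DNA-barcoded human transcription factors, expressed in yeast as GST fusions and captured on glutathione beads, plus a tag-only sample. Binding signal is a hexamer's read frequency for a factor divided by its frequency in the tag-only sample.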
# [2] = biological target: T2, ELK1 (Homo sapiens, UniProt P19419 1-428); conditions: protein: recombinant; tags: N-terminal GST; dsDNA, one strand shown
# T2 sequence: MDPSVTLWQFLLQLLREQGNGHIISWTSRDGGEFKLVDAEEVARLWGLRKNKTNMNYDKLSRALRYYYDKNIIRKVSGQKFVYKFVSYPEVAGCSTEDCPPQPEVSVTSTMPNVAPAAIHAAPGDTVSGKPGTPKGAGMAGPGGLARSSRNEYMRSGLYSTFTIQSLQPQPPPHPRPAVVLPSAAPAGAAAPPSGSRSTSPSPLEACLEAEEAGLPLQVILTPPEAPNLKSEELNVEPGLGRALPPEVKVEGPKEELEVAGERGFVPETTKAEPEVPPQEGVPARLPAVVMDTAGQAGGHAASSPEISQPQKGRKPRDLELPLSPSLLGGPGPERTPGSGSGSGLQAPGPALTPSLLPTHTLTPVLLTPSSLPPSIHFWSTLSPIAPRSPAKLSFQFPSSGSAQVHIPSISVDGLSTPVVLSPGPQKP
# Summary of the method: as §1
# [3] = biological target: T3, GABPA (Homo sapiens, UniProt Q06546 1-454); conditions: protein: recombinant; tags: N-terminal GST; dsDNA, one strand shown
# T3 sequence: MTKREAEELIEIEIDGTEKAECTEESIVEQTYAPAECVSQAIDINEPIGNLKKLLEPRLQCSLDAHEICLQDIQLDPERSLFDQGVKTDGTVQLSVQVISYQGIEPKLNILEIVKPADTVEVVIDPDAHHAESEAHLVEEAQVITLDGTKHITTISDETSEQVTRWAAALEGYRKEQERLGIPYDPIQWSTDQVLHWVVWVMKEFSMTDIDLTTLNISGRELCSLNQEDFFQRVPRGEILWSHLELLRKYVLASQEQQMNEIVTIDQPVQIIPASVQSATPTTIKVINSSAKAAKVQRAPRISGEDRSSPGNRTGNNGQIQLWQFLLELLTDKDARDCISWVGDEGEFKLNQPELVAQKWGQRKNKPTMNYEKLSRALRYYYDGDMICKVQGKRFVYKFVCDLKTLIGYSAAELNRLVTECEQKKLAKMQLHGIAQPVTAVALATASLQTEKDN
# Summary of the method: as §1
# [4] = biological target: T4, ERG (Homo sapiens, UniProt P11308 1-479); conditions: protein: recombinant; tags: N-terminal GST; dsDNA, one strand shown
# T4 sequence: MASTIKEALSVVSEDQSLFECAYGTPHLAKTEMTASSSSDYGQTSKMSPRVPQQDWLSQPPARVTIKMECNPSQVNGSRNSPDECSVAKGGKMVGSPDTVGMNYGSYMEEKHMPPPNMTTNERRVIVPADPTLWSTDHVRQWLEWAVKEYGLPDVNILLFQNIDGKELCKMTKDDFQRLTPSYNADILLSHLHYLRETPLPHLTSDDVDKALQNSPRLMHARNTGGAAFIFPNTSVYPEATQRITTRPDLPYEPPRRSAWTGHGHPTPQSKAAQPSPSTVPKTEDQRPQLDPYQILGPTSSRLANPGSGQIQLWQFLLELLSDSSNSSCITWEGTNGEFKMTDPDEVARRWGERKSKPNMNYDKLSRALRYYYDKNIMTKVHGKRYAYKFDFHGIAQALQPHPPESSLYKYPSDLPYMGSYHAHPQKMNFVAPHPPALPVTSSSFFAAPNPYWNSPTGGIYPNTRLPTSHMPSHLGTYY
# Summary of the method: as §1
# [5] = biological target: ELF1 (Homo sapiens, UniProt P32519 1-619); conditions: protein: recombinant; tags: N-terminal GST; dsDNA, one strand shown
# Summary of the method: as §1
# [6] = biological target: T5, EHF (Homo sapiens, UniProt Q9NZC4 1-300); conditions: protein: recombinant; tags: N-terminal GST; dsDNA, one strand shown
# T5 sequence: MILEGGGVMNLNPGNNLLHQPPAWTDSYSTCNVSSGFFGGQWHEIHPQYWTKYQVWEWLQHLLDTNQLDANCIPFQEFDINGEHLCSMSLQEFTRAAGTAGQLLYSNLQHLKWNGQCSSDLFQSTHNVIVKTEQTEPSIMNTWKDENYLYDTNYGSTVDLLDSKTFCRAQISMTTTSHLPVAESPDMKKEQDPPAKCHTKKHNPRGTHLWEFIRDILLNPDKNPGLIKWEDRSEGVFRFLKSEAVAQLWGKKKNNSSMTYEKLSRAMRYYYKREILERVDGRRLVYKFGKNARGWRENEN
# Summary of the method: as §1
# [7] = biological target: SPI1 (Homo sapiens, UniProt P17947 1-270); conditions: protein: recombinant; tags: N-terminal GST; dsDNA, one strand shown
# Summary of the method: as §1
# [8] = biological target: SPIB (Homo sapiens, UniProt Q01892 1-262); conditions: protein: recombinant; tags: N-terminal GST; dsDNA, one strand shown
# Summary of the method: as §1
# [9] = biological target: T6, ELK3 (Homo sapiens, UniProt P41970 1-407); conditions: protein: recombinant; tags: N-terminal GST; dsDNA, one strand shown
# T6 sequence: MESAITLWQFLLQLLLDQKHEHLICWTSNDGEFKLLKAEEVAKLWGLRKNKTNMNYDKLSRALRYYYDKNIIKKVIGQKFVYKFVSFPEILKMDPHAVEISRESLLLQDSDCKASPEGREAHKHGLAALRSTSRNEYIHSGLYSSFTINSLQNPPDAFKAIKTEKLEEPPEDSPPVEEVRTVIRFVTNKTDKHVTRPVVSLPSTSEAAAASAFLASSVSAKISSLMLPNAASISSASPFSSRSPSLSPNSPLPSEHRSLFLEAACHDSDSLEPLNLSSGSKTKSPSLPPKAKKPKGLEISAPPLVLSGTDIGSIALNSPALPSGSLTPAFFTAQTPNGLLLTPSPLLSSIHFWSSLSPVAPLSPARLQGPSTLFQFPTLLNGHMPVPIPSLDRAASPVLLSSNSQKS
# Summary of the method: as §1
# [10] = biological target: T7, FEV (Homo sapiens, UniProt Q99581 1-238); conditions: protein: recombinant; tags: N-terminal GST; dsDNA, one strand shown
# T7 sequence: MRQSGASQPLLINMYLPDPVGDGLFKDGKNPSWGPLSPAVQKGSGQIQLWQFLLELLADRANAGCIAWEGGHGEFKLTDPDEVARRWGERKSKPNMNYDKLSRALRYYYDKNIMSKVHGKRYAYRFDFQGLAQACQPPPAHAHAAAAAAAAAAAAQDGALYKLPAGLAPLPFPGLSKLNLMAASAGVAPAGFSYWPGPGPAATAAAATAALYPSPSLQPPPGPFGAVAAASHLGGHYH
# Summary of the method: as §1
# [11] = biological target: ETV5 (Homo sapiens, UniProt P41161 1-510); conditions: protein: recombinant; tags: N-terminal GST; dsDNA, one strand shown
# Summary of the method: as §1
# [12] = biological target: HSF1 (Homo sapiens, UniProt Q00613 1-529); conditions: protein: recombinant; tags: N-terminal GST; chain copies: 3; dsDNA, one strand shown
# Summary of the method: as §1
# [13] = biological target: T8, SPIC (Homo sapiens, UniProt Q8N5J4 1-248); conditions: protein: recombinant; tags: N-terminal GST; dsDNA, one strand shown
# T8 sequence: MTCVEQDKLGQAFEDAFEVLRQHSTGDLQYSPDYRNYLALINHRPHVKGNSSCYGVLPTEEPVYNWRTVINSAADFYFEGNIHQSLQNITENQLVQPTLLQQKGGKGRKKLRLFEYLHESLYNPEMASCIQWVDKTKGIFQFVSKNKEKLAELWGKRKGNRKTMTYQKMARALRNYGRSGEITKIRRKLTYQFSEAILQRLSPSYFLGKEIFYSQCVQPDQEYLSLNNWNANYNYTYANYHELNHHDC
# Summary of the method: as §1
# [14] = biological target: ELF4 (Homo sapiens, UniProt Q99607 1-663); conditions: protein: recombinant; tags: N-terminal GST; dsDNA, one strand shown
# Summary of the method: as §1
# [15] = biological target: T9, ELK4 (Homo sapiens, UniProt P28324-2 1-405); conditions: protein: recombinant; tags: N-terminal GST; dsDNA, one strand shown
# T9 sequence: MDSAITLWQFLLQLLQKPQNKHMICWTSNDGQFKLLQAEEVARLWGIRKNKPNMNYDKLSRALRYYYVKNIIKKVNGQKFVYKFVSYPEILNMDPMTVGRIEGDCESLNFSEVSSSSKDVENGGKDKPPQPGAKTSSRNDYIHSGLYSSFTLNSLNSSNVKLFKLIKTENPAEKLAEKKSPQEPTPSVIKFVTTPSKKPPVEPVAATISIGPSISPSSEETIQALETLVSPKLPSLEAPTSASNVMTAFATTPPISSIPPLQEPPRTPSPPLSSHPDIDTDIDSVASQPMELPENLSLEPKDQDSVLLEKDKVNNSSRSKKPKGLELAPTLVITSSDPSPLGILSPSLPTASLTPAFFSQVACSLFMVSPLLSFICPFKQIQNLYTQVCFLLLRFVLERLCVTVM
# Summary of the method: as §1
# [16] = biological target: T10, ETV2 (Homo sapiens, UniProt O00321 1-342); conditions: protein: recombinant; tags: N-terminal GST; dsDNA, one strand shown
# T10 sequence: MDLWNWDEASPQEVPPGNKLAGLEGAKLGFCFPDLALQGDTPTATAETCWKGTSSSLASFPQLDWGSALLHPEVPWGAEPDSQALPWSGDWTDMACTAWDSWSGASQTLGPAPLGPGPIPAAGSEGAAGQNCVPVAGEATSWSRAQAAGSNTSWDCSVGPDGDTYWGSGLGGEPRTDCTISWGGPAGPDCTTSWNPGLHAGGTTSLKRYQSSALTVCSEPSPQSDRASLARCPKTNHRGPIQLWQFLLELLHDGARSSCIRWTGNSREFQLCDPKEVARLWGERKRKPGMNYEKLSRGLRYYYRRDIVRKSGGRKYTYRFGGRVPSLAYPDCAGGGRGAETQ
# Summary of the method: as §1
# [17] = biological target: T11, ELF3 (Homo sapiens, UniProt P78545 1-371); conditions: protein: recombinant; tags: N-terminal GST; dsDNA, one strand shown
# T11 sequence: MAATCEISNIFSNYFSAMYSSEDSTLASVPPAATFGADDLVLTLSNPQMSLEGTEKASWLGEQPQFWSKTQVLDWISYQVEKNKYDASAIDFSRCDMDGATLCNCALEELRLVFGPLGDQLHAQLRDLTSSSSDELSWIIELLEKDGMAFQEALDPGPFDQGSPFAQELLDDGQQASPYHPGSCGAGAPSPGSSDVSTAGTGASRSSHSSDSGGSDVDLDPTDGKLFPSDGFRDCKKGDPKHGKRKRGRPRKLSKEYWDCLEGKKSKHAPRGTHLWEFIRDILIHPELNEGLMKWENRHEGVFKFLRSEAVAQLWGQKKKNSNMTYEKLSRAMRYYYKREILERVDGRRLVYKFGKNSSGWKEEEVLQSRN
# Summary of the method: as §1
# [18] = biological target: CRX (Homo sapiens, UniProt O43186 1-299); conditions: protein: recombinant; tags: N-terminal GST; dsDNA, one strand shown
# Summary of the method: as §1
# [19] = biological target: ETV1 (Homo sapiens, UniProt P50549 1-477); conditions: protein: recombinant; tags: N-terminal GST; dsDNA, one strand shown
# Summary of the method: as §1
# ELF1, sequence (P32519 whole entry): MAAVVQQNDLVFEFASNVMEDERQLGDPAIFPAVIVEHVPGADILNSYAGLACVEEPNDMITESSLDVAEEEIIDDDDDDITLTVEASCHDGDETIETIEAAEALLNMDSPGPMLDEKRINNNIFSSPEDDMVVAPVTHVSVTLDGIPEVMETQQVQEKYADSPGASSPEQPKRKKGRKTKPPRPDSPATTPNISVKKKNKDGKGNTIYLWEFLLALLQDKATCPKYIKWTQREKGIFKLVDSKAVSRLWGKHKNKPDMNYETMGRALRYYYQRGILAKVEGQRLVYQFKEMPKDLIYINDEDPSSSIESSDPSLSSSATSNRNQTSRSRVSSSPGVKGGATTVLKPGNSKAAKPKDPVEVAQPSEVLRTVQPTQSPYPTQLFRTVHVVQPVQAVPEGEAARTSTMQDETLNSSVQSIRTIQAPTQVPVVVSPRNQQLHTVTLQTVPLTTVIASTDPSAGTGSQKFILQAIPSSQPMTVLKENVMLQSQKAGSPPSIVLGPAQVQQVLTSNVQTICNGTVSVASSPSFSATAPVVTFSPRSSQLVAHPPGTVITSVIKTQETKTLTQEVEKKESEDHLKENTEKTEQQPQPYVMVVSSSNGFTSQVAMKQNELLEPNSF
# ELF4, sequence (Q99607 whole entry): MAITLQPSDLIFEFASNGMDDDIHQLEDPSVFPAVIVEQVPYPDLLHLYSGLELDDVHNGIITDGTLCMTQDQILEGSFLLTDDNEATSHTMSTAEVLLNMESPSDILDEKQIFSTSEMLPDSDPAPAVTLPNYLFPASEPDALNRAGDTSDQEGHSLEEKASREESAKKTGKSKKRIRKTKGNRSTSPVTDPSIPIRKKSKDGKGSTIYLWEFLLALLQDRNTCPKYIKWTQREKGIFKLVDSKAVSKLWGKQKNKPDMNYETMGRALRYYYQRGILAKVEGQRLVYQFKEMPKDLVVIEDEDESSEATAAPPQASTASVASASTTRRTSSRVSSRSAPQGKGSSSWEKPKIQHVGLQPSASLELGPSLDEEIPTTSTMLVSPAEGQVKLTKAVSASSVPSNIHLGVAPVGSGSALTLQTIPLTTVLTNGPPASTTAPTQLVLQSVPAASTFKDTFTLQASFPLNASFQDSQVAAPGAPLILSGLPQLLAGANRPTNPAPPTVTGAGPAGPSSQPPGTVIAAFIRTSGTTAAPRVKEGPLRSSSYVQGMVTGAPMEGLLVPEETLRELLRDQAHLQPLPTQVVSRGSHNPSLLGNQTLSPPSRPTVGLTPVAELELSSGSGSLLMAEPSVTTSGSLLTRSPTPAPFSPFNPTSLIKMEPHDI
# SPIB, sequence (Q01892 whole entry): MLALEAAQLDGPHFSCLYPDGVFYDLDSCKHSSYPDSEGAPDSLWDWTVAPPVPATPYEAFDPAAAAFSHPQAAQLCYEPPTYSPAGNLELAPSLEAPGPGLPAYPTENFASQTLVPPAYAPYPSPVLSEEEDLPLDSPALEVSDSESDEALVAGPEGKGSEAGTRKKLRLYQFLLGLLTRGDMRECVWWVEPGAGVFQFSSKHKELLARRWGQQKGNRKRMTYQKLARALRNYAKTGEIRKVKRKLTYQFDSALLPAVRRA
# ETV5, sequence (P41161 whole entry): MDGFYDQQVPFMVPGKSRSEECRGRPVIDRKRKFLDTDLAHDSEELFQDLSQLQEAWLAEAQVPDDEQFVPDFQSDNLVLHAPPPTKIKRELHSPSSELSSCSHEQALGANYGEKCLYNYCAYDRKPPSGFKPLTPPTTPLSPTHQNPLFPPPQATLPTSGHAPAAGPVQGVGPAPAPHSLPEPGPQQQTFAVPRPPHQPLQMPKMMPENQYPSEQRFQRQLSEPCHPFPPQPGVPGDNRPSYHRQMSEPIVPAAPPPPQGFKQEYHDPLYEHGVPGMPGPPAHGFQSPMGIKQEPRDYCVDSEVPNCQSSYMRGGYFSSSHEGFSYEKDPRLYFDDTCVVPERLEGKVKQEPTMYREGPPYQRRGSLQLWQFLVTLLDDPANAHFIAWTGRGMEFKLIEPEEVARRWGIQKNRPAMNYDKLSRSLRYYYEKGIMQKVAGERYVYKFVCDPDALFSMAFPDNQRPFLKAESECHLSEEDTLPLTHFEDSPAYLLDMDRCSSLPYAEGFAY
# ETV1, sequence (P50549 whole entry): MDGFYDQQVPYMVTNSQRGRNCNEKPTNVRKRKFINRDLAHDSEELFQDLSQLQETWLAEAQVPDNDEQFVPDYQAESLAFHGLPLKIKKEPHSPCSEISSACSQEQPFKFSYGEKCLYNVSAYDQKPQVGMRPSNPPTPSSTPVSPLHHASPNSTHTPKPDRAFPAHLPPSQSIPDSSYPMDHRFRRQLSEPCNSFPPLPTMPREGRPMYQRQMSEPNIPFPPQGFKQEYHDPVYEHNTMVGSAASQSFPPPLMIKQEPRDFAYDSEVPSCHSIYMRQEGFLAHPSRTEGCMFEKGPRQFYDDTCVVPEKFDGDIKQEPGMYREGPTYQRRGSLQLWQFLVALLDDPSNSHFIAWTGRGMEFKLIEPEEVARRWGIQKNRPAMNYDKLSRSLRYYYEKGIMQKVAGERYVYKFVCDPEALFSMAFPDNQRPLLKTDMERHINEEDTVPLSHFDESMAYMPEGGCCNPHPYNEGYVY
# CRX, sequence (O43186 whole entry): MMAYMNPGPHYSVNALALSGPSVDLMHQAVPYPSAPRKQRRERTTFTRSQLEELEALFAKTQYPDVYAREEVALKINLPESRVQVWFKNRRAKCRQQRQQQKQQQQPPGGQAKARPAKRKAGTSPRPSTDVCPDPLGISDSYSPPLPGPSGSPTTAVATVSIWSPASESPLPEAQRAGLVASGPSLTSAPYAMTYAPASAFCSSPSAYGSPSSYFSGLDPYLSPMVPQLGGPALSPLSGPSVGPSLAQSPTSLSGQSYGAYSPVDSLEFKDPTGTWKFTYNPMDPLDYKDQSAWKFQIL
# HSF1, sequence (Q00613 whole entry): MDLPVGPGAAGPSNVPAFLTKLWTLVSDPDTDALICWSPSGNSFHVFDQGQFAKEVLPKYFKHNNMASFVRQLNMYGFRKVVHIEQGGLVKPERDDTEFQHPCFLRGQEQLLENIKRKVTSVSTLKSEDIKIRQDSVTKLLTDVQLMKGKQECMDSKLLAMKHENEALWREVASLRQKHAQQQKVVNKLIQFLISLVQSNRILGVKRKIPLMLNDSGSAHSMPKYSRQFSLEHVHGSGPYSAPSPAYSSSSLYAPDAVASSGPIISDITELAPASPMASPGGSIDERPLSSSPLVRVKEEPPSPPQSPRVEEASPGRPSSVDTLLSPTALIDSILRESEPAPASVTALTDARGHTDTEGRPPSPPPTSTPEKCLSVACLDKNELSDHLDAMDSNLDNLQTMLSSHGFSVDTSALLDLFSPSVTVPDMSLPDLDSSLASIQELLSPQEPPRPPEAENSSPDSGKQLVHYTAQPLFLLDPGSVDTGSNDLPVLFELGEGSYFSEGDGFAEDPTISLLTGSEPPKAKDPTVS
sequence,measurement,setting,value
TGTTCT,binding signal,[1],"1.4 fold enrichment (6-mer frequency, TF over GST control)"
same,binding signal,[2],"1.4 fold enrichment (6-mer frequency, TF over GST control)"
same,binding signal,[3],"1.28 fold enrichment (6-mer frequency, TF over GST control)"
same,binding signal,[4],"1.38 fold enrichment (6-mer frequency, TF over GST control)"
same,binding signal,[5],"1.39 fold enrichment (6-mer frequency, TF over GST control)"
same,binding signal,[6],"1.4 fold enrichment (6-mer frequency, TF over GST control)"
same,binding signal,[7],"1.29 fold enrichment (6-mer frequency, TF over GST control)"
same,binding signal,[8],"1.35 fold enrichment (6-mer frequency, TF over GST control)"
same,binding signal,[9],"1.21 fold enrichment (6-mer frequency, TF over GST control)"
same,binding signal,[10],"1.28 fold enrichment (6-mer frequency, TF over GST control)"
same,binding signal,[11],"1.32 fold enrichment (6-mer frequency, TF over GST control)"
same,binding signal,[12],"2.8 fold enrichment (6-mer frequency, TF over GST control)"
same,binding signal,[13],"1.45 fold enrichment (6-mer frequency, TF over GST control)"
same,binding signal,[14],"1.42 fold enrichment (6-mer frequency, TF over GST control)"
same,binding signal,[15],"1.3 fold enrichment (6-mer frequency, TF over GST control)"
same,binding signal,[16],"1.23 fold enrichment (6-mer frequency, TF over GST control)"
same,binding signal,[17],"1.38 fold enrichment (6-mer frequency, TF over GST control)"
same,binding signal,[18],"1.45 fold enrichment (6-mer frequency, TF over GST control)"
same,binding signal,[19],"1.39 fold enrichment (6-mer frequency, TF over GST control)"
